SMILES strings stand for the structures. About 5,100 (2.5%) of roughly 200,000 compounds were called active. The list comes from a sample in which actives are over-represented; it also holds similar structures and randomly drawn compounds. Values without a mark were called inactive.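 Rule for the calls: active = activation above the screen-wide mean activation plus 3 SD (cut at about 130% in these data); inactive = the rest.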

The nature of this assay: potentiators of IFN-gamma driven STAT1 reporter – cell-based, HTS, luciferase reporter, primary screen (AID 932).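 Note: raw ratio to IFN-gamma control signal so 100% means no change and 0% no light.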 As to conditions: NIH 3T3 STAT1-luciferase reporter, luminescence, at 5.5 µM, active compounds read high, 100% = IFN-gamma alone, no compound.
For `CCCCCC(=O)Nc1ccc(-c2cn3cccnc3n2)cc1`, the activation (% of control) was 103%.

With `C/C(=C\C(=O)c1ccc(Br)cc1)N1CCCCC1`, the activation (% of control) is 105%.

For `O=C(NCc1ccccn1)Nc1ccc(F)cc1`, the activation (% of control) was 108%.

As to `CC(=O)c1cc(C#N)c(SCC(=O)C(C)(C)C)nc1C`, the activation (% of control) is 140% (active).

For `C/C(CCC(=O)OC[C@H]1O[C@H](C#Cc2ccccc2)C=C[C@@H]1Oc1ccc(C)cc1)=N\OC[C@@H](O)[C@H]1O[C@@H]2OC(C)(C)O[C@@H]2[C@H]1O`, the activation (% of control) is 106%.

For the molecule `CC(OC(=O)c1ccc2ccccc2n1)C(=O)c1ccccc1` (stereo not drawn), the activation (% of control) is 138% (active).

With `Cc1nonc1NC(=O)CSc1nc2ccccc2cc1C#N`, the activation (% of control) is 117%.

With `COC1=CCC2([N+](=O)[O-])CN(CC(=O)O)CC1([N+](=O)[O-])C2` (stereo not drawn), the activation (% of control) was 106%.

As to `COc1ccc(CN2CCCC(CNC(=O)c3ccc(F)cc3)C2)cc1OC` (stereo not drawn), the activation (% of control) is 97.8%.

On to `CCOc1ccc(NC(=O)CN(C)CC(=O)NC(C)c2ccccc2)cc1OCC` (stereo not drawn), for which the activation (% of control) is 99.4%.

Regarding `COC(=O)[C@H]1Cc2cnoc2C[C@]1(C)C(=O)O`, the activation (% of control) was 106%.

For the molecule `C/C=C/c1ccc(OCCCCN2CCC(C)CC2)c(OC)c1`, the activation (% of control) is 98.3%.

Turning to `Cc1ccc(NC(=O)CC2C(=O)N(Cc3ccccc3)C(=S)N2NC(=O)c2cccc(F)c2)c(C)c1` (stereo not drawn), the activation (% of control) is 103%.

`Cc1ccc(N/C=C/C(=O)c2ccccc2)cc1C`: the activation (% of control) is 142% (active).

For the molecule `CCS(=O)(=O)Nc1cccc(-c2cc(-c3ccccc3)c3cc(C)ccc3n2)c1`, the activation (% of control) is 96.5%.

Regarding `N=C1C(=O)OCC1c1ccccc1NC(=O)CN1CCCCC1` (stereo not drawn), the activation (% of control) was 86.4%.

Regarding `COc1ccc2[nH]c(=O)c(-c3noc(-c4ccc(F)cc4)n3)cc2c1`, the activation (% of control) is 114%.

For the molecule `O=C(NCc1ccccc1)C1=C[C@@H](c2ccc(C(F)(F)F)cc2)C[C@@H](OCc2ccc(CO)cc2)O1`, the activation (% of control) was 106%.

For `C/C(=N/NS(=O)(=O)c1ccccc1)c1ccc(NC(=O)C(F)(F)F)cc1`, the activation (% of control) is 105%.

For `O=C(c1cnn2ccccc12)N1CCc2ccccc21`, the activation (% of control) was 136% (active).

On to `CCN(CC)S(=O)(=O)c1ccc(OC(C)C)c(N)c1`, for which the activation (% of control) was 98.6%.

Take `N#Cc1c(NC(=O)CCCl)sc2c1CCCCC2`: the activation (% of control) was 101%.

Regarding `Cc1ccc(-c2nc3ccccc3[nH]2)cc1N`, the activation (% of control) was 118%.

Turning to `O=c1c(-c2ccccc2)coc2cc(O)ccc12`, the activation (% of control) is 137% (active).

For `Cc1cc(C)nc(N2CCC(C(=O)Nc3ccc4c(c3)OCCO4)CC2)n1`, the activation (% of control) was 101%.

On to `Cc1ccc(-c2cn3cc([N+](=O)[O-])ccc3n2)cc1`, for which the activation (% of control) was 133% (active).

Take `CCCOc1ccc(C(=O)NCCc2ccccc2)cc1`: the activation (% of control) is 76.1%.

For the molecule `COc1ccc(NC(=S)NCCNC(C)=O)cc1`, the activation (% of control) was 103%.

With `C/C(=N\NS(=O)(=O)c1ccc(Br)cc1)c1cccs1`, the activation (% of control) is 95.4%.

Take `CC1CN(/C=C/C(=O)C(F)(F)F)CC(C)O1` (stereo not drawn): the activation (% of control) was 95.8%.

For the molecule `OCCC1CN(Cc2cnc(-c3ccccc3)s2)CCN1CCc1ccccc1` (stereo not drawn), the activation (% of control) is 100%.

Turning to `Cc1ccc(N(CC(=O)Nc2cccc(N(C)S(C)(=O)=O)c2)S(C)(=O)=O)cc1`, the activation (% of control) was 92.8%.

Consider `O=C(Nc1ccn(Cc2ccccc2)n1)c1cccc(F)c1`, for which the activation (% of control) is 131% (active).

As for `CCNC(=O)c1ccc(OCC(=O)Nc2ccc(F)cc2)c(OC)c1`, the activation (% of control) was 105%.

Turning to `CCOC(=O)C1(Cc2ccc(Cl)cc2)CCN(C(=O)C2=NNC(=O)CC2)CC1`, the activation (% of control) is 96.4%.

Take `Cc1ccc(C(=O)NC(=S)Nc2ccccc2C)cc1`: the activation (% of control) was 130% (active).

Regarding `CCCC(=O)Nc1cccc(-c2cn3ccsc3n2)c1`, the activation (% of control) is 108%.

`CCOC(=O)c1cc2c(=O)n3ccccc3nc2n(CC(C)C)c1=NC(=O)c1c(-c2c(F)cccc2Cl)noc1C`: the activation (% of control) is 89.8%.

In the case of `C/C(=N\Nc1nc(Nc2ccccc2)nc(N2CCOCC2)n1)c1cccs1`, the activation (% of control) was 92.8%.

Take `O=C(c1cc(-c2cccs2)on1)N1CCCCC1`: the activation (% of control) is 162% (active).

In the case of `COCCn1c(N)c(N(Cc2ccccc2)C(=O)C2CCCCC2)c(=O)[nH]c1=O`, the activation (% of control) is 98%.

For `Clc1cccc(CN2COc3c(cc(Cl)c4cccnc34)C2)c1`, the activation (% of control) was 94.3%.

With `CCOc1nc(-c2ccc(OC)cc2)ccc1-c1noc(-c2cc(OC)c(OC)c(OC)c2)n1`, the activation (% of control) is 102%.

Turning to `Cc1nccc(-c2ccc(-n3c(C)ccc3C)cc2)n1`, the activation (% of control) was 101%.

As for `CCN(CC)C(=O)c1sc2nc(-c3ccccc3)ccc2c1N`, the activation (% of control) was 146% (active).

On to `COc1ccccc1-c1cc(C(=O)NCCCn2ccnc2)no1`, for which the activation (% of control) was 112%.

Take `Cc1ccc2nc(SCc3cn4c(C)cc(C)nc4n3)[nH]c2c1`: the activation (% of control) is 96.4%.

With `CCN(c1ccc(NC(=O)COC(=O)CCc2nc3ccccc3n2-c2ccccc2)cc1)C(C)C`, the activation (% of control) was 99.5%.

As to `CCOC(=O)c1cc(NC(=O)c2cccnc2)cc(C(=O)OCC)c1`, the activation (% of control) was 96.5%.

Regarding `COc1ccc(-n2nnnc2-c2nc3ccccc3s2)cc1`, the activation (% of control) was 166% (active).

Take `CCn1c(C(C)C)n[nH]c1=S`: the activation (% of control) was 103%.

On to `CCNC(=S)NNC(=O)C1CCN(Cc2ccccc2)CC1`, for which the activation (% of control) is 90.4%.

For `Cc1nn(-c2ccc([N+](=O)[O-])cc2)c(N)c1-c1ccccc1`, the activation (% of control) was 164% (active).

Regarding `CCn1c(C)nc2cc(C(=O)NNS(=O)(=O)c3ccc(C)cc3C)ccc21`, the activation (% of control) is 95%.

Turning to `CC1(C)C(c2cccs2)=[N+]([O-])C2(CCCCC2=O)N1O` (stereo not drawn), the activation (% of control) was 105%.

On to `CC(C)OC(=O)Cn1nc(C(F)(F)F)c2c1CCCC2`, for which the activation (% of control) is 96.5%.

As to `CN(NC(=O)C1CC(=O)N(c2ccccc2)C1)C1=NS(=O)(=O)c2ccccc21` (stereo not drawn), the activation (% of control) was 97.3%.

With `O=C(O)c1ccc(NC(=O)C2CCCCC2)cc1`, the activation (% of control) was 99.3%.

As for `Cn1c(=NC(=O)c2ccco2)sc2cccc(F)c21`, the activation (% of control) was 135% (active).

For the molecule `CCOC(=O)c1cnc2[nH]c3ccccc3n2c1=O`, the activation (% of control) is 104%.

In the case of `CCn1nc(C(=O)OCC(=O)N2c3ccccc3CC2C)c2ccccc2c1=O` (stereo not drawn), the activation (% of control) was 94.7%.

For the molecule `Cc1cccc(C)c1NC(=O)C(c1ccccc1)N1CC(=O)Nc2ccccc21` (stereo not drawn), the activation (% of control) is 94.6%.

As for `COc1cc2c3c(c1)/C(=C1/SC(=S)NC1=O)C(=O)N3C(C)(C)C=C2C`, the activation (% of control) is 98.1%.

For the molecule `N#Cc1c(N)nc2c(c1N)CC(C(F)(F)F)O2` (stereo not drawn), the activation (% of control) is 92.8%.

On to `CC(=O)c1cnc(-c2ccccc2)s1`, for which the activation (% of control) is 116%.

In the case of `CCC(=O)Nc1cccc(NC(=O)c2cccnc2)c1`, the activation (% of control) was 98.6%.

On to `NC(N)=N/N=C/c1ccc(Cl)c([N+](=O)[O-])c1`, for which the activation (% of control) is 93.6%.

As for `COc1ccc(-c2nnc3ccc(SCc4ccccc4)nn23)cc1`, the activation (% of control) was 96.5%.

`O=C(NCCc1ccccc1)c1ccc(OCCOc2ccccc2)cc1`: the activation (% of control) was 109%.

`S=C(Nc1ccc(Br)cc1Cl)NC1CCN(Cc2ccccc2)CC1`: the activation (% of control) is 100%.

Regarding `COc1ccc(-n2nc(C(=O)NCC(=O)Nc3cccc(C)n3)c3ccccc3c2=O)cc1`, the activation (% of control) was 99.9%.

As for `COCCOCCn1cnc2ccccc21`, the activation (% of control) is 104%.

As to `Cc1nc2ccccn2c1C(=O)NN=C1CCN(C)CC1`, the activation (% of control) was 96.3%.

For the molecule `NC(=O)Cc1ccc2sc(-c3ccccc3)nc2c1`, the activation (% of control) is 180% (active).

On to `O=C(/C=C/c1ccco1)Nc1cccc(-c2nc3ccccc3[nH]2)c1`, for which the activation (% of control) was 119%.

For `COc1ccc(-n2c(C)cc(C(=O)CSc3nnc(-c4cccs4)o3)c2C)cc1`, the activation (% of control) is 85.5%.

For `O=C(Cc1c(F)cccc1Cl)Nc1ccc(-n2cnnn2)cc1`, the activation (% of control) was 98.6%.

Regarding `c1cnc(Nc2nc(-c3ccc4ccccc4c3)cs2)nc1`, the activation (% of control) was 164% (active).

With `O=C(Nc1ccc(Cl)cc1)C1c2cccc[n+]2CC(=O)N1Cc1ccc2c(c1)OCO2` (stereo not drawn), the activation (% of control) was 101%.

Consider `CC(=O)Cn1ncc(N2CCOCC2)c(Br)c1=O`, for which the activation (% of control) was 104%.

On to `O=C(CN1CCSCC1)N/N=C/c1ccc(Cl)cc1`, for which the activation (% of control) was 107%.

In the case of `COc1cc(CN2CCN(Cc3ccc(C)cc3)CC2)c([N+](=O)[O-])cc1OC`, the activation (% of control) is 90.7%.

On to `O=C(Nc1ccccc1)OCc1cc(-c2ccc(Cl)cc2)on1`, for which the activation (% of control) is 95.6%.

In the case of `CC(=O)Nc1ccc(/C=N/NC(=O)c2cccs2)cc1`, the activation (% of control) is 136% (active).

Consider `CCn1nnnc1SCC(=O)c1ccc(C)cc1C`, for which the activation (% of control) was 145% (active).

In the case of `COc1ccc(-c2noc(-c3cccc(OC)c3OC)n2)cc1OC`, the activation (% of control) was 144% (active).

Regarding `O=[N+]([O-])c1cccc(Nc2c3ccccc3nc3ccccc23)c1`, the activation (% of control) is 98%.

For the molecule `O=C(COC(=O)c1ccccn1)Nc1cccc2ccccc12`, the activation (% of control) is 103%.

Consider `CC(Oc1ccccc1F)C(=O)NN` (stereo not drawn), for which the activation (% of control) was 98%.

`Cn1c(=N)n(CC(O)c2cccs2)c2ccccc21` (stereo not drawn): the activation (% of control) was 95.5%.

`O=C(CCSc1ccccc1)N1CCN(c2ccccc2F)CC1`: the activation (% of control) is 135% (active).

`Cn1c(SCc2c(F)cccc2Cl)nnc1-c1cnccn1`: the activation (% of control) is 130% (active).

On to `N#Cc1ccccc1NC(=O)c1cccc(COc2ccc(Cl)cc2Cl)c1`, for which the activation (% of control) is 132% (active).

`COc1ccc(/C=N/NC(=O)Nc2ccc3nsnc3c2)c(OC)c1`: the activation (% of control) was 114%.

Turning to `Cc1cccc(CSc2nnc(NC(=O)CSc3nnc(C)s3)s2)c1`, the activation (% of control) is 107%.

For the molecule `O=C(NCCCN1CCN(c2ccc(F)cc2)CC1)Nc1ccc([N+](=O)[O-])cc1`, the activation (% of control) is 88.3%.

Consider `CCn1ccnc1CN1CCCC(C(=O)c2ccc3c4c(cccc24)CC3)C1` (stereo not drawn), for which the activation (% of control) is 89.5%.

As for `Cc1ccc2sc(NNC(=O)c3ccc4c(c3)OCCO4)nc2c1C`, the activation (% of control) is 104%.

For the molecule `Cn1c(=O)n(Cc2ccco2)c(=N)c2c3c(sc21)CCCC3`, the activation (% of control) was 103%.

As to `CCSc1sc(CC)cc1C=O`, the activation (% of control) was 107%.

For `CN(C)S(=O)(=O)Oc1ccccc1C(=O)Nc1ccccc1Cl`, the activation (% of control) is 91.9%.

Regarding `O=C(C(=O)N1CCc2ccccc2C1)c1c[nH]c2ccccc12`, the activation (% of control) was 105%.

For `CCN(/N=C/c1ccccc1)c1cc(=O)n(C)c(=O)[nH]1`, the activation (% of control) is 98.7%.

The values above are taken from PubChem BioAssay AID932 (The Scripps Research Institute Molecular Screening Center, 2007).
